# The OligoGym collection
# Legend:
# Assay in all cases: pooled miR-30 sensor sort-seq; sequence = guide strand
# Settings in all cases: shRNA
# [1] = molecular target: FEZ1
# [2] = molecular target: FFAR2
# [3] = molecular target: FGA
# [4] = molecular target: FGF23
# [5] = molecular target: FIZ1
# [6] = molecular target: FNBP1L
# [7] = molecular target: FNBP1
# [8] = molecular target: FNDC5
# [9] = molecular target: FNTB
# [10] = molecular target: FPGS
# [11] = molecular target: FTL
# [12] = molecular target: FZR1
# [13] = molecular target: GALE
# [14] = molecular target: GABRP
# Further: reference of the scale not given here.
sequence,measurement,setting,value
ATGAACCATAGAAACACTGGGG,sensor-assay potency score (higher = more potent),[1],-0.474
TTCTCCTTGACCCACACCCCTG,sensor-assay potency score (higher = more potent),[2],-1.59
TCAAAGACTAATATGTCTCAGG,sensor-assay potency score (higher = more potent),[3],-0.257
TGAACCATAGAAACACTGGGGC,sensor-assay potency score (higher = more potent),[1],0.345
TAGATGCTGCTGTAGAAGCCAA,sensor-assay potency score (higher = more potent),[2],-0.865
TCGTGTTCAAGTATTGAACGAT,sensor-assay potency score (higher = more potent),[2],-0.455
TAAGCCATGAGGATCAAGGAGC,sensor-assay potency score (higher = more potent),[2],-1.02
TTCTCGTAAGGAATGACTGTGT,sensor-assay potency score (higher = more potent),[1],-0.149
TTGACTTCATCAATCAACCCTT,sensor-assay potency score (higher = more potent),[3],-0.0172
TTGAGTGAACTGAACACCACGG,sensor-assay potency score (higher = more potent),[2],0.516
TTTAGCTACAGTACAAAGGATA,sensor-assay potency score (higher = more potent),[3],-0.909
TAAGTCTTTGGCAATGACCTGT,sensor-assay potency score (higher = more potent),[3],0.441
TGAACCTCAATAAGCACCGTGA,sensor-assay potency score (higher = more potent),[1],-0.29
TTCAGGACTTCAATTCTGCTTC,sensor-assay potency score (higher = more potent),[3],-0.0905
TTCATTGCCACTTCTGACCTGC,sensor-assay potency score (higher = more potent),[2],0.752
TTGATTGACTTCATCAATCAAC,sensor-assay potency score (higher = more potent),[3],-0.764
TTTCTCTCCACTTCTCTAGCAA,sensor-assay potency score (higher = more potent),[3],0.384
TTTATTTCAAAATTAGTCTTAA,sensor-assay potency score (higher = more potent),[1],-0.684
AACATTTTTCTGCAGAAGCTGG,sensor-assay potency score (higher = more potent),[3],-0.95
TCTCGTAGCAGGTAATTTCATT,sensor-assay potency score (higher = more potent),[2],-0.802
TAGACTTCTGCACAGTTCTCTT,sensor-assay potency score (higher = more potent),[3],-0.561
TTTTTCTCTGGTGATACCCCAC,sensor-assay potency score (higher = more potent),[2],-0.286
TTATCGGTGAAGTTCTCGTAGC,sensor-assay potency score (higher = more potent),[2],-0.593
TTCTGCACAGTTCTCTTCCCAC,sensor-assay potency score (higher = more potent),[3],-0.744
TAAATTGTTTGCTGTAACTTGA,sensor-assay potency score (higher = more potent),[3],-0.0308
TTGTAGAGAATCTCAACTGCTT,sensor-assay potency score (higher = more potent),[3],0.304
TATTGTTCTTCTGATATTCAAA,sensor-assay potency score (higher = more potent),[3],-1.2
TTTTTCTATGACTTTGCGCTTC,sensor-assay potency score (higher = more potent),[3],-0.192
TGTAGTTCCAGTCTTCATCAGA,sensor-assay potency score (higher = more potent),[3],-0.66
TGAGTGAACTGAACACCACGGC,sensor-assay potency score (higher = more potent),[2],0.269
TTGTCTGTCAGAGCATCCCAAA,sensor-assay potency score (higher = more potent),[1],-1.44
TTCTATGACTTTGCGCTTCAGG,sensor-assay potency score (higher = more potent),[3],-0.597
TGTCTTTCCACAACCCTTGGGC,sensor-assay potency score (higher = more potent),[3],0.289
TTGTAGTCTTGCCAGGTCCGGT,sensor-assay potency score (higher = more potent),[3],-0.917
TTAGGTTGTAGAGAATCTCAAC,sensor-assay potency score (higher = more potent),[3],-0.726
TGGATCTGCAGGTGGTAGCTGT,sensor-assay potency score (higher = more potent),[4],-0.923
TCTCGCACTCGGAGCAGCCGAA,sensor-assay potency score (higher = more potent),[5],-1.41
TTGTCTAAGCTGTCGAACTGAT,sensor-assay potency score (higher = more potent),[6],-0.84
TAGAATTAGTGCAACACACATA,sensor-assay potency score (higher = more potent),[7],-0.218
TAATGTAGAGAACTTCACCTTC,sensor-assay potency score (higher = more potent),[6],-0.0833
TTGAAGAGCACAGGCTCGCTGG,sensor-assay potency score (higher = more potent),[8],-0.67
TTTCTCTAGAGTTACATCTATG,sensor-assay potency score (higher = more potent),[6],-0.933
TAAGCTGTCGAACTGATCCCAC,sensor-assay potency score (higher = more potent),[6],0.0926
TTGAGAGCTCTTGTAGACCGGA,sensor-assay potency score (higher = more potent),[8],0.301
TTTATTTAACTCATCGACTTTC,sensor-assay potency score (higher = more potent),[7],-0.243
TAAGCTTCTATTACCAGCTGTG,sensor-assay potency score (higher = more potent),[7],0.175
TTGTAGTTGCTTGTAAATCTGA,sensor-assay potency score (higher = more potent),[6],-0.235
TCCACCAGCTTGTTGCAGCGGC,sensor-assay potency score (higher = more potent),[9],-1.13
TTATTGGGTTCATTGTCCTTGA,sensor-assay potency score (higher = more potent),[8],-0.801
TATTGAAACGTATAAACCTTGT,sensor-assay potency score (higher = more potent),[9],-0.892
TTGGTCTGAAAGACACAGCTTG,sensor-assay potency score (higher = more potent),[8],-0.175
ATCTCTTTGATCCATCTCCTTC,sensor-assay potency score (higher = more potent),[7],-0.792
TTTTTCCTTGTTGTTATTGGGT,sensor-assay potency score (higher = more potent),[8],-0.666
TTTATAAGCTTCTATTACCAGC,sensor-assay potency score (higher = more potent),[7],-0.679
TATGATTCAAATAACACTGGGA,sensor-assay potency score (higher = more potent),[6],0.483
TAGCCAGAGCTGCTCTTCCTGT,sensor-assay potency score (higher = more potent),[8],-1.11
TTTCTGGGTCTCTACTCGCAGT,sensor-assay potency score (higher = more potent),[7],-1.12
TAACTTTGCGTTCTGAGTCAGC,sensor-assay potency score (higher = more potent),[6],-0.716
TTCATCATCAAACTCATTGTGG,sensor-assay potency score (higher = more potent),[6],0.113
TAATTCACCATACACTCTGTGC,sensor-assay potency score (higher = more potent),[6],-0.622
TTTTCCTTGTTGTTATTGGGTT,sensor-assay potency score (higher = more potent),[8],-0.634
TTCTGCTACAACTTCTCGCTGT,sensor-assay potency score (higher = more potent),[6],0.673
TAACTCATCGACTTTCTGCTGC,sensor-assay potency score (higher = more potent),[7],0.71
TATACTTGTATTCTTCTTCCTC,sensor-assay potency score (higher = more potent),[7],0.713
AAGAACTGAAGACCTCTTGGAT,sensor-assay potency score (higher = more potent),[9],-0.153
TTTTCTTCTACTTTTGCCTGTT,sensor-assay potency score (higher = more potent),[9],0.0828
TTGTCGAAGGCCTCTTTTCAGA,sensor-assay potency score (higher = more potent),[9],-1.02
TGACTTTTGACAATAGTCCTTT,sensor-assay potency score (higher = more potent),[6],-0.217
TTGATGATGTCATACTGGCGGC,sensor-assay potency score (higher = more potent),[8],-0.843
TTTACTAGATTCAAGCTGCTTC,sensor-assay potency score (higher = more potent),[7],0.524
TTGTCCAAGCTAGCATTTCTGA,sensor-assay potency score (higher = more potent),[8],-1.26
TACCTCATCTTTGTTCTTGGAG,sensor-assay potency score (higher = more potent),[8],0.567
TCTGTAGCCACTATCTGGGGGA,sensor-assay potency score (higher = more potent),[9],0.162
TTCCTAAATAAATTGGACCAGT,sensor-assay potency score (higher = more potent),[8],-0.788
TTTGGTGACGTATTTGAGCTTG,sensor-assay potency score (higher = more potent),[7],0.00299
TCATCTAGCAGTTCCAAGCTGT,sensor-assay potency score (higher = more potent),[9],0.0729
TTGTAGTGCAGCCTCCTTCATC,sensor-assay potency score (higher = more potent),[8],-0.884
TATAAACCTTGTCTGACTGGGG,sensor-assay potency score (higher = more potent),[9],0.554
TCGGAGGATACATTCCGTGAAG,sensor-assay potency score (higher = more potent),[10],-1.5
TTTTTCTCCAGGGCCATGGCAG,sensor-assay potency score (higher = more potent),[11],-1.05
AACATGGACAGCTTCTTCCCTG,sensor-assay potency score (higher = more potent),[12],-0.261
TTTATTTTTAAATACTTTGGAA,sensor-assay potency score (higher = more potent),[13],-0.203
TCAAACTGTAAGACCAATCTAG,sensor-assay potency score (higher = more potent),[14],0.125
TTCCTCGATGAAGAACTTGGAC,sensor-assay potency score (higher = more potent),[13],-0.651
TCTGTAATAATCCAGAGGCTTC,sensor-assay potency score (higher = more potent),[13],-1.35
TAAGGCTGCAATGTGGCCCTTG,sensor-assay potency score (higher = more potent),[13],0.223
TGGATGACCGCCATAAAGCTGT,sensor-assay potency score (higher = more potent),[13],-0.62
TTTTGAAGAGACGCTGTAGGGC,sensor-assay potency score (higher = more potent),[13],0.205
TAGTGTAATTTCCTGTCTCCTG,sensor-assay potency score (higher = more potent),[14],-0.339
TTGGACTCCACAATGTAAGTAT,sensor-assay potency score (higher = more potent),[14],0.553
TTCTGCTTCTGCCAGCGCCAGA,sensor-assay potency score (higher = more potent),[13],-1.44
TTCCCGTACACAGTGGCTGAGC,sensor-assay potency score (higher = more potent),[13],-0.834
TACACAGTGGCTGAGCTGCTGA,sensor-assay potency score (higher = more potent),[13],-1.04
AACACCAGGTTCTTCACCCCGT,sensor-assay potency score (higher = more potent),[13],-0.43
TGAAGAACTTGGACTTGCCGTA,sensor-assay potency score (higher = more potent),[13],-0.185
TTGATGATATTAGTAATACTGA,sensor-assay potency score (higher = more potent),[14],-0.994
TTCCAAGTCTTGTCTGCCTGGC,sensor-assay potency score (higher = more potent),[13],-0.133
TCACACATCCTGTCCAGCCCTA,sensor-assay potency score (higher = more potent),[13],-0.0923
ACAAACTTGAACTTGTCGCTGG,sensor-assay potency score (higher = more potent),[14],0.62
TAACTCTGTAATAATCCAGAGG,sensor-assay potency score (higher = more potent),[13],-0.909
ATCCTCACACATCCTGTCCAGC,sensor-assay potency score (higher = more potent),[13],-0.56
TCTGTGTCATAGTCATTGCCAA,sensor-assay potency score (higher = more potent),[13],-0.861
TTACATGCAACAGTTGTCGTGA,sensor-assay potency score (higher = more potent),[14],0.789
TTTTCTCGGAAGACAAACTTGA,sensor-assay potency score (higher = more potent),[14],-0.264
AAACTTGAACTTGTCGCTGGTT,sensor-assay potency score (higher = more potent),[14],0.218
TTACATCATTATCTTGTCCTGT,sensor-assay potency score (higher = more potent),[14],0.386
TCAAACTCCACAGAGCGGCCTG,sensor-assay potency score (higher = more potent),[13],-0.0381
TAGTAATACTGACTTCTTCTAC,sensor-assay potency score (higher = more potent),[14],-0.185
TATGGTGGCTGTGTAGTCCATG,sensor-assay potency score (higher = more potent),[14],-0.102
TTCATTGTCAAGTCACTGTAGT,sensor-assay potency score (higher = more potent),[14],0.147
TACTTTGGAAAGCTCTTTCAGA,sensor-assay potency score (higher = more potent),[13],-0.275
TAGTCAACGTTGTCGCTGGAAA,sensor-assay potency score (higher = more potent),[14],-1.15
TTGCCTTCAAACACCAGCCGCT,sensor-assay potency score (higher = more potent),[14],0.206
TCGATGAAGAACTTGGACTTGC,sensor-assay potency score (higher = more potent),[13],-0.0111
TTTGAATTGTGAAATAATCAAC,sensor-assay potency score (higher = more potent),[14],-1.06
AAATACAGAACATTCCTCCGAA,sensor-assay potency score (higher = more potent),[14],0.853
ATGAAGAACTTGGACTTGCCGT,sensor-assay potency score (higher = more potent),[13],-1.09
TAGTGATCAACATTACTGGGGT,sensor-assay potency score (higher = more potent),[14],0.2
TTACTCTCTGAAATGCTAGAGA,sensor-assay potency score (higher = more potent),[14],-0.589
TACTTTTTGAAGAGACGCTGTA,sensor-assay potency score (higher = more potent),[13],-0.402
